Reference: PubChem BioAssay AID743279 (National Center for Advancing Translational Sciences (NCATS), 2014)
Out of some 360,000 compounds screened, about 17,000 (4.7%) were called active. About 5% were inconclusive and are not listed. Cut-off read from the data, not from the text of the source: active = activity change below about -50%; inconclusive = mostly about -30% to -49%; inactive = weaker than that. The entries come from a sample that favours actives as a whole.

experiment: qHTS for Inhibitors of Inflammasome Signaling: IL-1-beta AlphaLISA Primary Screen; conditions: THP-1 LPS/ATP IL-1B secretion, 16 h; at 57.5 µM, stronger effect = lower value
Summary of the method: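 THP-1 cells pretreated 1 hr with compounds (up to 57.5 uM final), then stimulated with LPS (250 ng/mL final) plus ATP (1.25 mM final); secreted IL-1B measured by AlphaLISA after 16 hr, decreased signal indicating inhibition.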
% is set by controls: 0 for no effect and ±100 for the full control effect.

Row | Compound | activity change
1 | Cc1cccc(-n2c(SCC(N)=O)nc3c(c2=O)C2(CCCCC2)Cc2ccccc2-3)c1 | -72.3% (active)
2 | CCN(CC)S(=O)(=O)c1cc(C(=O)Nc2cc(S(=O)(=O)N3CCOCC3)ccc2N2CCCC2)ccc1F | -10.4% (inactive)
3 | C[C@@]12C(=O)N(c3cccc(Br)c3)C(=O)N1[C@H](c1ccc(Cl)cc1)[C@@H]1C(=O)N(C3CCCCC3)C(=O)[C@@H]12 | -60.3% (active)
4 | CCCS(=O)(=O)NC(=O)C1(C)CCN(C(=O)c2sccc2C)C1 (centres undefined) | 6.04% (inactive)
5 | COc1ccc(C2SCCN2S(=O)(=O)c2ccccc2)cc1OC (centres undefined) | -9.4% (inactive)
6 | Cc1ccc(CN2CCN(Cc3cn(C)nc3-c3ccccc3)CC2CCO)o1 (centres undefined) | 40.4% (inactive)
7 | O=[N+]([O-])c1ccc(C=Nc2ccc(Cl)cc2Cl)s1 | -106% (active)
8 | c1ccc(Cn2nnc3c(NCC4CC4)ncnc32)cc1 | -6.22% (inactive)
9 | CC(C)(C)c1nc2ccccc2c(=O)n1N1C(=O)c2ccccc2C1=O | -1.36% (inactive)
10 | COc1ccc2c(c1)O/C(=C\c1ccccc1O)C2=O | 45.7% (inactive)
11 | COc1ccc(/C=C/C2=CC(C)(C)NC(=S)N2)c(OC)c1 | -87.3% (active)
12 | C[N+](C)(C)CCNC(=O)c1c[nH]c2ccccc12 | 24.4% (inactive)
13 | Cc1ccc(S(=O)(=O)N2CCOCC2)cc1NC(=O)COC(=O)c1cnccn1 | 2.75% (inactive)
14 | COc1ccccc1CNC(=O)Cn1c(=O)oc2cc(Cl)ccc21 | -3.46% (inactive)
15 | CN1C(=O)C(CC(=O)Nc2ccccc2)S/C1=N/c1nccs1 (centres undefined) | -2.9% (inactive)
16 | FC(F)(F)C1CCCN(c2nsc3ccccc23)C1 (centres undefined) | -76% (active)
17 | CC(CN1CCC(n2nccc2NC(=O)C2CCCC2)CC1)c1ccccc1 (centres undefined) | -14% (inactive)
18 | CC1=C(C(=O)N2CCOCC2)CC(CC(=O)NCc2ccco2)C(=O)N1Cc1ccc(F)cc1 (centres undefined) | 17.5% (inactive)
19 | COc1cc(S(=O)(=O)N(Cc2cccs2)C2CC2)ccc1-n1cnnn1 | 0% (inactive)
20 | ClC1(Cl)CC1CSc1ncn[nH]1 (centres undefined) | -1.77% (inactive)
21 | COc1ccc(C(C#N)=C2C=CC(=NO)c3ccccc32)cc1 | -24.6% (inactive)
22 | COc1cc(/C=N/N2CCN(c3ccccc3)CC2)ccc1OC(C)=O | -4.61% (inactive)
23 | O=c1[nH]c(N2CCN(Cc3ccc4c(c3)OCO4)CC2)nc2c1CCCC2 | 4.34% (inactive)
24 | O=C(NCc1cccc(CNC(=O)Nc2cccc(O)c2)c1)Nc1cccc(O)c1 | -13% (inactive)
